Results: paper PMC5540273 (PLoS ONE, 2017)

Test system: p38-delta
Conditions: concentration: 1 μM, replicates: in singlicate; n = 1
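Note: KINOMEscan kinase panel screen.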

Structure (SMILES)	%Inh
C[C@@H](Oc1cc(-n2cnc3cc(-c4ccnc(NCCS(C)(=O)=O)c4)ccc32)sc1C(N)=O)c1ccccc1Cl [GSK907232]	29%
Cc1ccc(F)c(C(=O)Nc2cccc(-c3nn4ccccc4c3-c3ccnc(Nc4cccc(F)c4)n3)c2)c1F [GSK361061]	0%
Cl.NC(=O)c1cccc(Nc2nccc(Nc3ccc(Oc4c(Cl)cccc4Cl)c(Cl)c3)n2)c1 [GW659009]	0%
CN(C)S(=O)(=O)c1cc(-c2ccc3nccc(-c4cccc(S(N)(=O)=O)c4)c3c2)cnc1N [GSK1669921]	44%
NCCCC(NC(=O)c1cc(Br)c(-c2ccnc3[nH]ccc23)s1)c1ccccc1.O=C(O)C(F)(F)F.O=C(O)C(F)(F)F (stereo not drawn) [GSK1287544]	0%

Test system: T1, p38-gamma
T1 construct: gene MAPK12
Conditions: concentration: 1 μM, replicates: in singlicate; n = 1

Structure (SMILES)	%Inh
O=C(O)C(F)(F)F.O=C(O)C(F)(F)F.O=c1[nH]ccc2nc(N[C@@H]3CCCNC3)nc(Nc3ccc(S(=O)(=O)N4CCOCC4)cc3)c12 [GSK2177277]	40%
COC(=O)Nc1nc2ccc(Oc3ccc(NC(=O)Nc4cc(C(F)(F)F)ccc4F)cc3)cc2n1C.Cl [GW692089]	44%
Fc1ccc(-c2ncn(C3CCNCC3)c2-c2ccnc(Oc3ccc(-c4ccccc4)cc3)n2)cc1 [SB-245391]	26%
O=C(Nc1n[nH]c2nc(-c3ccc(O)cc3)ccc12)C1CC1 [SB-710363]	20%
c1ccc(-c2n[nH]cc2Nc2ccnc3ccccc23)nc1 [GW694077]	0%
O=C(Nc1cccc(-c2nn3ccccc3c2-c2ccnc(Nc3cccc(F)c3)n2)c1)c1c(F)ccc(F)c1Cl [GSK357952]	0%
Nc1ncc(-c2ccc3nccc(-c4ccncc4)c3c2)cc1S(=O)(=O)N1CCOCC1 [GSK1627798]	0%
COc1ccc(Nc2nccc(NCCNC(=O)c3cc4ccccc4s3)n2)cc1 [GSK1379896]	5%
CN(c1ccc(NC(=O)Nc2cc(C(F)(F)F)ccc2F)cc1)c1ccnc(Nc2ccc(S(N)(=O)=O)cc2)n1 [GW809893]	85%
COc1ccc(CNC(=O)NC2CCN(c3ccnc(Nc4ccc(F)cc4)n3)CC2)cc1 [GSK1379788]	0%
Cc1ccc(S(=O)(=O)Nc2ccc(Nc3nccc(Nc4cccc5[nH]ncc45)n3)cc2)cc1 [GSK581271]	0%
COc1cccc(NC(=O)NC2CCN(c3ccnc(Nc4cc(OC)c(OC)c(OC)c4)n3)C2)c1 (stereo not drawn) [GSK1379763]	4%
CC(C)c1nc(-c2cccc(NS(=O)(=O)c3c(F)cccc3F)c2F)c(-c2ccnc(Nc3ccc(N4CCOCC4)nc3)n2)s1 [GSK2008607]	0%
CN1CCN(CCCNc2nccc(-c3c(-c4ccc(F)cc4)nn4cc(C(F)(F)F)ccc34)n2)CC1 [GW621581]	18%
CCn1c(-c2nonc2N)nc2c(C#CC(C)(C)O)nc(OC[C@H](N)c3ccccc3)cc21 [GSK943949]	34%
Cl.c1ccc(-c2ccc3c(Nc4ccc5[nH]ncc5c4)ccnc3c2)nc1 [GW440137]	14%
COc1cccc(-c2ccc3c(NC(=O)C4CC4)n[nH]c3n2)c1 [SB-710903]	0%
CCCCc1nn2ncccc2c1-c1ccnc(Nc2ccc(N3CCN(C)CC3)cc2)n1 [GW684941]	0%
CC(C)(C)c1ccc2nccc(Nc3cccc(O)c3)c2c1 [GW856795]	18%

Structure (SMILES)	%Inh
COc1cc(Nc2nccc(-c3c(-c4cccc(NC(=O)c5c(F)cccc5F)c4)nn4ccccc34)n2)cc(OC)c1OC [GSK323521]	42%
COc1cccc(C(=O)Nc2cccc(Oc3ccc4nc(NC(=O)C5CC5)cn4n3)c2)c1	39%
CCc1ccc(-c2ccc3c(c2)-c2c(cnn2C)S(=O)(=O)N3C)cc1	14%
Cn1cc(-c2ccc3c(c2)CCN3C(=O)Cc2cccc(F)c2)c2c(N)ncnc21 [GSK2603358]	19%
COc1cc2c(cc1OCCN1CCNCC1)ncc1c3ccc(C#N)cc3[nH]c21	30%
COc1cc(Nc2ncc3c(C)nc(-c4cc5ccccc5[nH]4)n3n2)cc(OC)c1OC [GW869516]	16%
CC(=O)Nc1nc2cnc(Nc3cc(NC(=O)c4cccc(C5(C#N)CC5)c4Cl)ccc3C)nc2s1	0%
CCn1c(-c2nonc2N)nc2c(C#CC(C)(C)O)ncc(OCCCCN)c21.O=C(O)C(F)(F)F.O=C(O)C(F)(F)F [GSK507274]	0%
Oc1cc(Nc2ccnc3cc(I)ccc23)ccc1F [GW552771]	0%
Nc1n[nH]c2cnc(-c3ccccc3)cc12 [SB-642124]	0%
C[C@@H]1CC[C@@H](C(=O)Nc2ccccc2)CN1c1cc(-c2ccc3c(N)n[nH]c3c2)nc(N)n1 [GSK2286062]	46%
Cc1ccc(C(=O)N2CC[C@@H](O)C2)cc1-n1c(C)cc(OCc2ccc(F)cc2F)c(Br)c1=O	5%
Nc1ncc(-c2cccnc2)c2scc(-c3ccc4c(c3)CCN4C(=O)Cc3ccccc3)c12 [GSK683281]	0%
C[C@@H](Oc1cc(-n2cnc3cc(-c4ccnc(NCCS(C)(=O)=O)c4)ccc32)sc1C(N)=O)c1ccccc1Cl [GSK907232]	0%
Cc1ccc(F)c(C(=O)Nc2cccc(-c3nn4ccccc4c3-c3ccnc(Nc4cccc(F)c4)n3)c2)c1F [GSK361061]	12%
Cl.NC(=O)c1cccc(Nc2nccc(Nc3ccc(Oc4c(Cl)cccc4Cl)c(Cl)c3)n2)c1 [GW659009]	0%
CN(C)S(=O)(=O)c1cc(-c2ccc3nccc(-c4cccc(S(N)(=O)=O)c4)c3c2)cnc1N [GSK1669921]	23%
NCCCC(NC(=O)c1cc(Br)c(-c2ccnc3[nH]ccc23)s1)c1ccccc1.O=C(O)C(F)(F)F.O=C(O)C(F)(F)F (stereo not drawn) [GSK1287544]	10%
